Results with a measured potency or affinity are listed apart. Results filed as inconclusive are left out. The source made the active and inactive calls.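 The calls were made as follows: active = samples whose fitted half-maximal inhibition concentration is no more than ten times the top valid dose tested; inconclusive = flat response between -70 and -30, or invalid curve fit; inactive = flat within 30 of zero, potency above limit, or signal rising.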
Each compound was assayed against Trypsin (Sus scrofa) (UniProt P00761) (assay: porcine trypsin inhibitors, dose response, selectivity assay for Rce1 protease inhibitor project, biochemical, quenched peptide fluorescence, cherry-pick (AID 488789;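 also: more negative means stronger trypsin inhibition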)). Conditions: quenched peptide cleavage fluorescence; series mostly up to 10 µM.
Sequence of Trypsin (Sus scrofa) (P00761 whole entry, looked up): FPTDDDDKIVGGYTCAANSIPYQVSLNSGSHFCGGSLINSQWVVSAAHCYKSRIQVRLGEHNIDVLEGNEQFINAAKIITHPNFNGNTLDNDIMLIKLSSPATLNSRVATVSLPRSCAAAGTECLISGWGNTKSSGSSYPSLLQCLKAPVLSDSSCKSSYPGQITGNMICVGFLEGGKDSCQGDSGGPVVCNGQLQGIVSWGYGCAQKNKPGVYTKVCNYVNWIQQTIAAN
For O=[N+]([O-])c1ccc(C[n+]2c(-c3ccccc3)cc(-c3ccccc3)cc2-c2ccccc2)cc1, the outcome was “inactive”.
For CCOC(=O)[C@@H]1[C@H]2COc3ccc(Br)cc3[C@@H]2N2C(=O)N(c3cccc(C)c3)C(=O)[C@]12C, the outcome was “inactive”.
Clc1ccc(C[n+]2c(-c3ccccc3)cc(-c3ccccc3)cc2-c2ccccc2)cc1 was tested, and the outcome was “inactive”.
CN1CCN(c2ccc([N+](=O)[O-])c(Sc3nncn3C)c2)CC1 was tested, and the outcome was “inactive”.
For Cc1ccc(-c2cc(-c3ccccc3)cc(-c3ccccc3)[n+]2-c2ccccc2)cc1, the outcome was “inactive”.
C=CC[N+]1(C)CC[C@]23c4c5ccc(O)c4O[C@H]2C(=O)CC[C@@]3(O)[C@H]1C5 (stereo partly drawn) was tested, and the outcome was “inactive”.
With Cc1nccc2c1[nH]c1ccccc12 the outcome was “inactive”.
For Cc1ccnc(-n2c(-c3ccco3)nc3ccccc3c2=O)c1, the outcome was “inactive”.
For CCOc1ccc(C2C(C#N)=C(N)Oc3c2c(=O)oc2ccccc32)cc1 (stereo not drawn), the outcome was “inactive”.
With c1ccc(CCCN2CCN(CCOC(c3ccccc3)c3ccccc3)CC2)cc1 the outcome was “inactive”.
In the case of C=CCn1c(O)c(C(CC)=Nc2ccc(N(CC)CC)cc2)c(=O)[nH]c1=O, the outcome is reported as “inactive”.
In the case of CN1CC(C(=O)c2ccc(Cl)cc2)C(c2ccc(Cl)cc2Cl)C1 (stereo not drawn), the outcome is reported as “inactive”.
CC(=O)OCC[N+](C)(C)C was tested, and the outcome was “inactive”.
